# PubChem BioAssay (Tox21)
# Records with an inconclusive call do not appear. Where a call stands in place of a potency, no number is given. Activity calls are given as the source filed them. The call rests on the fitted dose curve; in most records, active means well fitted activation curve with a large enough effect in the repeat runs; inconclusive means weak or mixed curves, or effect the other way; inactive means no such curve, though single readings can be large or run the other way.
# Target: Estrogen receptor (Homo sapiens) (UniProt P03372)
# Sequence (P03372 whole entry, looked up): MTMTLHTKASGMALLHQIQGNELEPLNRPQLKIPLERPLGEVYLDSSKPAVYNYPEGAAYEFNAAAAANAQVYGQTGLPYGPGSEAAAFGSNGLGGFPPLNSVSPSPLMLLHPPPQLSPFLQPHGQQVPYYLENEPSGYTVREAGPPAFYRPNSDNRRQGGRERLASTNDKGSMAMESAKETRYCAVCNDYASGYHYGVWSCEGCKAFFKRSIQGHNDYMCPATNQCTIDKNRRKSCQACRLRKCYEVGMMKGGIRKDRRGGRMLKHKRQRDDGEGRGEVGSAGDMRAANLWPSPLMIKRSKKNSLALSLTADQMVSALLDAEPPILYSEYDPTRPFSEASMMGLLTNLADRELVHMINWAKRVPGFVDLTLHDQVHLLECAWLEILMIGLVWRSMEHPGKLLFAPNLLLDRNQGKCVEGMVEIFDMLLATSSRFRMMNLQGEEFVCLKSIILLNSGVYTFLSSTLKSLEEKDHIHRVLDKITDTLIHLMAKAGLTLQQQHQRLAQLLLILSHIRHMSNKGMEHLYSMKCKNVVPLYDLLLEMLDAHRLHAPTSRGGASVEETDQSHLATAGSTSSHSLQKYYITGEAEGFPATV
# Experiment: qHTS assay to identify small molecule agonists of the estrogen receptor alpha (ER-alpha) signaling pathway using the BG1 cell line (AID 743079); further: nearly all actives have a fitted effect of over 20% in size
# Conditions: BG1Luc4E2 cells, ERE-luciferase agonist, 22 h; activation: at 70.3 µM (top of the series)
# Potency means the concentration at half of the fitted maximal effect.
row,Compound,Potency
1,C=C1c2c(Cl)ccc(O)c2C(O)=C2C(=O)[C@]3(O)C(O)=C(C(N)=O)C(=O)[C@@H](N(C)C)[C@@H]3[C@@H](O)[C@H]12,inactive
2,O=P(O)(O)C(O)(Cc1cnc2ccccn12)P(=O)(O)O,inactive
3,CCCCCCCCCCCCCCCCCC(=O)OCCO,9.44 µM (active)
4,COc1cc(S(C)=O)ccc1-c1nc2ncccc2[nH]1 (stereo not given),inactive
5,c1ccc2c(CCC3CCNCC3)c[nH]c2c1,inactive
6,NCCCC[C@H](NC(=O)[C@@H]1CCCN1C(=O)[C@@H]1CSSC[C@H](N)C(=O)N[C@@H](Cc2ccccc2)C(=O)N[C@@H](Cc2ccccc2)C(=O)N[C@@H](CCC(N)=O)C(=O)N[C@@H](CC(N)=O)C(=O)N1)C(=O)NCC(N)=O,inactive
7,O=c1[nH]cnc2[nH]cc(CN3CCCCC3)c12,inactive
8,O=C(O)c1ccc(OCCn2ccnc2)cc1,inactive
9,CNC[C@@H]1CC[C@@H](N)[C@@H](O[C@H]2[C@H](O)[C@@H](O[C@H]3OC[C@](C)(O)[C@H](NC)[C@H]3O)[C@H](N)C[C@@H]2N)O1,inactive
10,C[N+](C)(CCCCCC[N+](C)(C)C1c2ccccc2-c2ccccc21)C1c2ccccc2-c2ccccc21,inactive
11,Nc1ncnc(Nc2ccc(Cl)cc2)n1,23.7 µM (active)
12,O=P(O)(O)OC(Cn1cncn1)(Cn1cncn1)c1ccc(F)cc1F,inactive
13,OCC(O)COc1ccc(Cl)cc1 (stereo not given),inactive
14,C[C@]12CCC(=O)C=C1CC[C@@H]1[C@@H]2[C@@H](O)C[C@@]2(C)[C@H]1CC[C@]2(O)C(=O)COP(=O)(O)O,29.8 µM (active)
15,Cc1ccccc1CNc1ncnc2c1ncn2[C@@H]1O[C@H](CO)[C@@H](O)[C@H]1O,inactive
16,CC(=O)OC[C@H]1O[C@@H](O[C@H]2[C@H](O)[C@@H](OC(=O)c3ccccc3C(=O)O)[C@H](O)O[C@@H]2COC(C)=O)[C@H](O)[C@@H](OC(=O)c2ccccc2C(=O)O)[C@@H]1O,inactive
17,C#CCC(Cc1cnc2nc(N)nc(N)c2n1)c1ccc(C(=O)N[C@@H](CCC(=O)O)C(=O)O)cc1 (stereo not given in full),inactive
18,O=C[C@H](O)[C@@H](O)[C@H](O[C@H]1O[C@H](CO)[C@@H](O[C@H]2O[C@H](CO)[C@@H](O)[C@H](O)[C@H]2O)[C@H](O)[C@H]1O)[C@H](O)CO,26.6 µM (active)
19,CC(=O)N[C@@H](CC(=O)N[C@@H](CCC(=O)O)C(=O)O)C(=O)O,inactive
20,CC(=O)OCC(=O)[C@@]1(O)[C@H](C)C[C@H]2[C@@H]3C[C@H](F)C4=CC(=O)C=C[C@]4(C)[C@H]3[C@@H](O)C[C@@]21C,inactive
21,C[C@H]1C[C@H]2[C@@H]3CCC4=CC(=O)C=C[C@]4(C)[C@@]3(F)[C@@H](O)C[C@]2(C)[C@@]1(O)C(=O)CCl,inactive
22,Cc1c(O)cc2c(c1C)O[C@](C)(CCC[C@H](C)CCC[C@H](C)CCCC(C)C)CC2,inactive
23,CCCCCCCCCCCCCCCC(=O)OC[C@@H](COP(=O)([O-])OCC[N+](C)(C)C)OC(=O)CCCCCCCCCCCCCCC,29.8 µM (active)
24,CCCCCCCCCCCCCCCCCCOP(=O)([O-])OC1CC[N+](C)(C)CC1,inactive
25,CO[C@H]1[C@@H](O)[C@H](N)[C@@H](O[C@H]2O[C@H]([C@H](C)N)CC[C@H]2N)[C@H](O)[C@@H]1N(C)C(=O)CN,33.5 µM (active)
